Values of other authors, collected in PubChem BioAssay AID977611.
About 3,900 (100%) of roughly 3,900 compounds were called active. Cut-off not given; nearly all actives show Kd up to about 4200 µM. The set was probably picked from earlier hits. The list shows a part of the results. Non-standard residues stand in square brackets, D forms with d. Square brackets hold non-standard residues; d marks the D form. Residues, ends and D or L forms follow the SMILES beside them. Peptide text beside a SMILES is read from it. Thr(P(OH)3+) = C[C@@H](O[P+](O)(O)O)[C@H](N)C(=O)O; Orn(CH(NH2)2) = NC(N)NCCC[C@H](N)C(=O)O

Test: PubChem AID 977611
Settings: PDB protein-ligand complexes, literature Kd

**Q.** For H-DDFGGFEAAET-OH, which Kd (protein: ADP-ribosylation factor binding protein GGA1, PDB entry 1om9) is on record?
**A.** 70000 nM (active)

**Q.** With CC(C)C[C@H](NC(=O)[C@H](CCC(=O)O)NC(=O)[C@H](CCC(N)=O)NC(=O)[C@@H](NC(=O)[C@H](CO)NC(=O)[C@@H](N)C(C)C)[C@@H](C)O[P+](O)(O)O)C(=O)N[C@@H](Cc1ccc(O)cc1)C(=O)N[C@@H](CO)C(=O)O (H-VS[Thr(P(OH)3+)]QELYS-OH) as the molecule, how does the Kd (protein: mammalian MDC1 FHA domain, PDB entry 3va4) read?
**A.** 40000 nM (active)

**Q.** For H-EPQAPWME-OH, which Kd (protein: antibody Fab, PDB entry 3uyr) is on record?
**A.** 127 nM (active)

**Q.** With C[C@H](NC(=O)[C@@H](N)CO)C(=O)N[C@@H](CCCNC(N)N)C(=O)N[C@@H](Cc1c[nH]c2ccccc12)C(=O)N[C@@H](CCCNC(N)N)C(=O)N[C@@H](Cc1ccccc1)C(=O)N1CCC[C@H]1C(=O)N[C@@H](C)C(=O)N[C@@H](CCCNC(N)N)C(=O)N1CCC[C@H]1C(=O)NCC(=O)N[C@H](C(=O)O)[C@@H](C)O as the molecule, how does the Kd (protein: Menin (A541T mutation), PDB entry 4gq6) read?
**A.** 53 nM (active)

**Q.** With CC(C)C[C@@H](NC(=O)[C@H]1CCCN1C(=O)[C@@H](Cc1c[nH]c2ccccc12)NC(=O)[C@@H](Cc1c[nH]c2ccccc12)NC(=O)[C@H](N)CC(=O)O)C(=O)N[C@H](C)C(=O)N[C@H](Cc1ccccc1)C(=O)N[C@H](CCC(=O)O)C(=O)N[C@H](C)C(=O)N[C@H](CC(C)C)C(=O)N[C@H](CC(C)C)C(=O)N[C@H](CCCNC(N)N)C(=O)O as the molecule, how does the Kd (protein: human MDM2 (Synthetic construct, 25-109), PDB entry 3iwy) read?
**A.** 53 nM (active)

**Q.** With H-EWGPWV-NH2 as the molecule, how does the Kd (protein: AP-1 COMPLEX SUBUNIT GAMMA-LIKE 2, PDB entry 2ymt) read?
**A.** 10 nM (active)

**Q.** For CC(C)C[C@H](NC(=O)[C@H](Cc1c[nH]c2ccccc12)NC(=O)[C@H](CC(=O)O)NC(=O)[C@H](CCC(N)=O)NC(=O)[C@H](CC(N)=O)NC(=O)[C@H](CCCNC(N)N)NC(=O)[C@@H]1CCCN1C(=O)CNC(=O)[C@@H](N)CCC(=O)O)C(=O)O (H-EGP[Orn(CH(NH2)2)]NQDWL-OH), which Kd (protein: H-2 class I histocompatibility antigen (Y159F mutation), PDB entry 4iho) is on record?
**A.** 8000 nM (active)

**Q.** For CC[C@H](C)[C@H](NC(=O)[C@H](CC(=O)O)NC(=O)[C@H](Cc1ccc(O)cc1)NC(=O)[C@H](C)NC(=O)[C@H](C)NC(=O)CN)C(=O)N[C@@H](CO[P+](O)(O)O)C(=O)N[C@@H](CCC(N)=O)C(=O)N[C@H](C(=O)N[C@@H](Cc1ccccc1)C(=O)N1CCC[C@H]1C(=O)N[C@@H](Cc1ccccc1)C(=O)N[C@@H](C)C(=O)N[C@@H](C)C(=O)O)C(C)C, which Kd (protein: Breast cancer type 1 susceptibility protein, PDB entry 1t2v) is on record?
**A.** 400 nM (active)

**Q.** Which Kd (protein: FHA1 Domain of Rad53, PDB entry 1k3n) does the source give for CSCC[C@H](NC(=O)[C@H](CCCCN)NC(=O)[C@@H](N)CCCCN)C(=O)N[C@H](C(=O)N[C@@H](Cc1ccccc1)C(=O)N[C@@H](CCC(N)=O)C(=O)N[C@H](C(=O)N1CCC[C@H]1C(=O)N[C@H](C(=O)N[C@@H](CC(=O)O)C(=O)N1CCC[C@H]1C(=O)N[C@@H](CC(C)C)C(=O)N[C@@H](CCC(=O)O)C(=O)O)[C@@H](C)O)[C@@H](C)O[P+](O)(O)O)[C@@H](C)O (H-KKMTFQ[Thr(P(OH)3+)]PTDPLE-OH) here?
**A.** 10200 nM (active)

**Q.** For H-SVPIQCTDKTDKQEALFK-OH, which Kd (protein: human tumor necrosis factor receptor(TRAF3), PDB entry 1l0a) is on record?
**A.** 23900 nM (active)

**Q.** For H-SAVLQKKITDYFHPKK-OH, which Kd (protein: human proliferating cell nuclear antigen(PCNA), PDB entry 1vyj) is on record?
**A.** 100 nM (active)

**Q.** With CCCCCCCCNc1cc(-c2ccc(OC)cc2)nc(N)n1 as the molecule, how does the Kd (protein: Acetylcholine-binding protein AChBP, PDB entry 4qaa) read?
**A.** 360 nM (active)

**Q.** Which Kd (protein: GLUCOSYL-3-PHOSPHOGLYCERATE SYNTHASE (GpgS), PDB entry 4de7) does the source give for C[C@H]1O[C@@H](n2ccc(=O)[nH]c2=O)[C@H](O)[C@@H]1O here?
**A.** 16000 nM (active)

**Q.** For O=c1ccn([C@@H]2O[C@H](CO[P+](O)(O)O)[C@@H](O)[C@H]2O)c(=O)[nH]1, which Kd (protein: Orotidine 5'-phosphate decarboxylase, PDB entry 3w07) is on record?
**A.** 420000 nM (active)

**Q.** For O=c1ccn([C@H]2C[C@H](O)[C@@H](CO[P+](O)(O)N[P+](O)(O)O[P+](O)(O)O)O2)c(=O)[nH]1, which Kd (protein: DUTPase, PDB entry 4gv8) is on record?
**A.** 320 nM (active)

**Q.** Which Kd (protein: Poly(A) RNA polymerase protein cid1, PDB entry 4nkt) does the source give for O=c1ccn([C@@H]2O[C@H](CO[P+](O)(O)N[P+](O)(O)O[P+](O)(O)O)[C@@H](O)[C@H]2O)c(=O)[nH]1 here?
**A.** 1080 nM (active)
